Only some compounds are listed: those with a hit (about 0.51% of all), similar ones and a draw of the others.
Epigenetic derep: regulators of epigenetic silencing causing reporter derepression in mouse cells; Potency, µM (titrated, usually from 53.9 µM), for inactives: top-dose GFP activation, most hits filed as activators; AID 1865; 280,000 tested, 0.2% active; murine LDR cells, GFP reporter derepression, 30 h; further: potency means the concentration at half of the fitted maximal effect; % of control where 0% means no effect; nearly all actives have a fitted effect of over 60% in size
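GFP-positive cell count by laser-scanning cytometry (objects 20–120 um) after 30 h, 37 C compound exposure of murine LDR cells; reporter is CMV-GFP integrated at a silenced locus, inducible by HDAC or DNMT inhibitors.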
PINK1 expr mod: PINK1 expression modulation | PINK1 immunofluorescence, high-content cytometry, 24 h | Potency, µM (titrated, usually from 76.6 µM), for inactives: at the top dose activation (PINK1 increase), most hits filed as activators | 410,000 tested, 0.2% active | AID 624263; active means well fitted activation curve with a large enough effect; inconclusive means small, poorly fitted or top-dose-only effect; cell line not stated here; further: potency means the concentration at half of the fitted maximal effect; % of control where 0% means no effect; nearly all actives have a fitted effect of over 65% in size
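Readout is PINK1 immunofluorescence, quantified alongside mitochondrial, cell and nuclear markers by laser-scanning microplate cytometry. Cells from a stable line were exposed to compound titrations (5 concentrations) for 24 hours, with CCCP controls.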
Vif-APOBEC3F blk: inhibitors of Vif-A3F interaction; 390,000 tested, 0.2% active; Potency, µM (top dose mostly 46.1 µM), without a hit: at the top dose activity, negative = active; HeLa A3F-eYFP + Vif (tagged APOBEC3F with the HIV-1 protein that degrades it), YFP fluorescence increase; AID 602313; further: potency means the concentration at half of the fitted maximal effect; % of control where 0% means no effect; nearly all actives have a fitted effect of over 65% in size
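HeLa cells stably expressing A3F-eYFP plus Vif, plated and incubated overnight at 37 deg C, then exposed to compounds overnight at 37 deg C. Blocked degradation read as raised yellow fluorescence (Ex 488/Em 500-530).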
Vif-A3G inh: blocks the Vif interaction with human APOBEC3G. Q9HC16. 410,000 tested, 0.076% active. HeLa A3G-eYFP + Vif (tagged APOBEC3G with the HIV-1 protein that degrades it), YFP fluorescence, overnight. Potency, µM (series often up to 46.1 µM), without a hit: top-dose activity, negative = active, usual class: inhibitors. AID 602310; further: potency means the concentration at half of the fitted maximal effect; on the % scale 0 is the no-effect control and ±100 the full control effect; nearly all actives have a fitted effect of over 60% in size
Target sequence (Q9HC16 whole entry, looked up): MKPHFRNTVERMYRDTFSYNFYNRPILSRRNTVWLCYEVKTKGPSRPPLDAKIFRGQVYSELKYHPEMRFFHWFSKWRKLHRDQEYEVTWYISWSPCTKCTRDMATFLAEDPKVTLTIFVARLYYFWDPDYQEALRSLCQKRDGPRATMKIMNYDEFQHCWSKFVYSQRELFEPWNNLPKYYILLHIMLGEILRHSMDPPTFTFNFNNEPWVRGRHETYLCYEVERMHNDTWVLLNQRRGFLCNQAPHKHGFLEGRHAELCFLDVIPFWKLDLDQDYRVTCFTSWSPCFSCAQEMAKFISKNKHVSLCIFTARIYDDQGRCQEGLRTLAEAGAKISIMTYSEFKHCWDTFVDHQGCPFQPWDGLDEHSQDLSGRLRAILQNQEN
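Read-out is eYFP fluorescence (Ex 488/Em 500-530) from Vif-expressing HeLa A3G-eYFP cells; more signal means A3G escaped Vif-mediated degradation. Cells plated overnight, compound pinned in, incubated overnight at 37 deg C.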
C127i cell count: changes parental c127i cell counts in epigenetic modulator counter-screen | AID 493065 | Potency, µM, for the others: top-dose fluorescent cell count, most hits filed as activators | mouse c127i parental cells, fluorescent cell count, 30 h | shares compounds with Epigenetic derep | 60 tested, 20% active
HCC4017 tox: epigenetic modulators: cytotoxicity in HCC4017 lung cancer cells; shares compounds with Epigenetic derep; HCC4017 NSCLC viability, CellTiter-Glo ATP luminescence, 72 h; Potency, µM (titrated, usually from 46.1 µM), without a hit: at the highest dose activity change, negative = cytotoxicity, most hits filed as cytotoxic; 45 tested, 30% active
H358 viab: epigenetic modulators: cytotoxicity in H358 lung cancer cells | shares compounds with Epigenetic derep | H358 NSCLC viability, ATP luminescence, 72 h | Potency, µM (titrated, usually from 46.1 µM), for inactives: at the highest dose activity change, negative = viability loss, actives largely listed as cytotoxic | 45 tested, 30% active | AID 493074
* = called active by the depositor; ? = inconclusive; · = not tested or not shown; [ ] = remark or other dose. Unless noted, the call rests on the fitted dose curve; in most records, active means well fitted curve in the direction sought with a large enough effect; inconclusive means small, poorly fitted or top-dose-only effect, or another doubt; inactive means no such curve, though single readings can be large; an effect the other way counts as inactive or inconclusive.

SMILES	Epigenetic derep	PINK1 expr mod	Vif-APOBEC3F blk	Vif-A3G inh	others
O=C(COc1ccc(F)cc1)Nc1nnc(C2CC2)s1	·	-0.3%	-1.8%	0.5%
COc1cc([N+](=O)[O-])cc(/C=C2/SC(=S)N(Cc3ccccc3)C2=O)c1O	·	35.5µM*	-16.5%	-18.5%
O=C(CSc1cccc2cccnc12)N1CCCC1	0.0%	-2.3%	-11.4%	?	HCC4017 tox=?;H358 viab=-23.5%
CCN(CC)c1ccc(C=C2C(=O)OC(c3ccccc3)OC2=O)cc1 (stereo unspecified)	1.5%	2.4%	-19.9%	-0.6%
Cc1nc(C)n(CC(=O)NCC2Cc3cc(-c4cccc(OC(F)(F)F)c4)ccc3O2)n1 (stereo unspecified)	·	-1.0%	·	·
O=[N+]([O-])c1ccc(NNC(=S)Nc2ccccc2)cc1	-2.4%	14.1µM*	-3.9%	0.0%
COc1ccnc(CSC(N)=Nc2ccccc2C(F)(F)F)c1	-1.1%	-0.8%	5.7%	-0.9%
CC(C)NC(=O)[C@@H]1C[C@@H](Sc2ccccn2)CN1C1CCN(C)CC1	·	0.4%	·	·
Cc1ccc(C(=O)O)cc1Nc1nc2ccccc2n2nnnc12	0.5%	2.3%	11.2µM*	-23.5%
Cc1c(C(=O)NCC2(N3CCOCC3)CCCCCC2)cnn1-c1nccc(-c2ccccc2F)n1	·	-0.8%	·	·
CCOC(=O)/C(C#N)=C/c1ccc(-c2ccsc2C(=O)OC)o1	0.0%	25.1µM*	?	0.6%
CC(=O)Nc1sc(C)c(C)c1C(=O)OCC(=O)Nc1ccccc1	·	?	11.2µM*	?
N#C/C(=C\c1ccc(N2CCOCC2)cc1)c1ccccc1	-1.9%	-0.5%	1.6%	-3.2%
Fc1ccc(CNc2nc3ccc(Cl)cc3n3nnnc23)cc1	?	4.4%	7.94µM*	-11.6%
Cn1nnnc1SCc1nc2scc(-c3ccccc3)c2c(=O)[nH]1	2.4%	0.8%	2.6%	-0.1%
CC(C)(C)NC(=O)C(c1ccco1)N(C(=O)Cn1nnc(-c2ccc(F)cc2)n1)c1cccc(F)c1 (stereo unspecified)	-2.0%	12.6µM*	-12.6%	-6.2%
NS(=O)(=O)c1cccc(NC(=O)Cn2cnc3ccccc3c2=O)c1	-1.0%	11.2µM*	-17.0%	0.7%
COC(=O)c1scc(C#N)c1N/N=C(\C#N)S(=O)(=O)c1ccc(Cl)cc1	-1.0%	?	-9.8%	-4.8%
C=CC1CN2CCC1C[C@H]2C(O)c1ccnc2ccc(OC)cc12 (stereo partly specified)	0.0%	·	·	·
COC(=O)c1cc(CNC(=O)c2ccncc2)cc(NC(=O)c2ccccc2Cl)c1	·	-0.2%	·	·
CCN(CC)c1ccc2cc(-c3nnc(-c4cccc(Cl)c4)o3)c(=O)oc2c1	?	18.1%	?	?
O=C(Nc1cccc(N2CCC(NCc3cnn(-c4ccccc4)n3)CC2)c1)c1cccnc1	·	-0.6%	·	·
CN1CCN(c2ccc(NC(=O)c3ccc(-c4ccc(Cl)cc4)o3)cc2)CC1	·	2.9%	2.7%	?
COc1ccc(NC(=O)CC2C(=O)N(c3ccc(Cl)cc3)C(=S)N2CCc2ccncc2)cc1 (stereo unspecified)	-0.3%	13.7%[38.3 µM]	-4.7%	3.7%
CCSc1nnc(C(C)NC(=O)c2ccc(OC)cc2)n1C (stereo unspecified)	·	0.7%	·	·
COc1ccc2c(C)cc(SCC(=O)N(C)C3CCS(=O)(=O)C3)nc2c1 (stereo unspecified)	10µM*	-1.1%	11.2µM*	?	C127i cell count=?;HCC4017 tox=-14.4%;H358 viab=-8.4%
c1ccc2c(Nc3ccc4c(c3)OCCO4)c3c(nc2c1)CCCC3	-0.4%	39.8µM*	3.7%	0.4%
O=c1c2ccccc2sc2ccc(NCCCN3CCOCC3)cc12	·	1.6%	22.4µM*	?

Screening data from PubChem BioAssay.
